# KCNH2 3.1 block – blocks the human KCNH2 3.1 channel isoform | 0.95% of 340,000 active | U2OS KCNH2 3.1, thallium flux FluxOr; hits give low values | activity change, % (tested at about 1.8 µM);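 active = maximum activity change below -70%; inconclusive = maximum activity change from -70% to -50%; inactive = maximum activity change above -50%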;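 also: thallium influx rate constant from kinetic fluorescence after stimulation buffer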
#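 We transduce U2OS cells with the mutant 3.1 virus, culture them overnight, load FluxOr with Red40 quencher for 45 min, then add stimulation buffer and read kinetically for 2 min to derive a normalized rate constant.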
# KinaseGlo FLuc – Kinase-Glo luciferase inhibition (counter-screen); Q27757; Kinase-Glo luciferase, ATP luminescence, 8 min; Potency, µM (highest dose often 38.3 µM), without a hit: at the highest dose activity change, negative = inhibition, usual class: inhibitors; AID 1379; 0.28% of 200,000 active; active = well fitted inhibition curve with a large enough effect; inconclusive = small, poorly fitted or top-dose-only effect; also: potency is read from the fitted curve at half-maximal effect; nearly all actives have a fitted effect of over 60% in size
#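 Substrate mix (final 50 mM imidazole pH 7.2, 50 mM KCl, 7 mM MgCl2, 10 uM ATP, 0.01% Tween 20, 0.05% BSA) plus pin-tool compound, then Kinase-Glo detection mix; 8 min ambient, luminescence read.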
# hERG WT inh – blocks the wildtype human KCNH2 potassium channel; Q12809; U2OS, BacMam KCNH2, thallium flux FluxOr; hits give low values; 0.37% of 340,000 active; activity change, % at 1.84 µM;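 active = maximum activity change below -70%; inconclusive = maximum activity change between -70% and -50%; inactive = maximum activity change above -50%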
#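 U2OS cells were transduced with wild-type KCNH2 virus (2.03 x 10^8 / mL) for 4 h at room temperature, then cultured overnight at 37 C. Thallium flux was read with FluxOr dye. Rate constants were normalized to DMSO controls.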
# Numbers without * were called inactive; i = inactive; ? = inconclusive; . = no result shown; [ ] = another dose, or the depositor's remark. A selection: hits, their analogues and other compounds. The true share with any hit is near 1.2%. % is scaled to controls: 0 for no effect and ±100 for the full control effect.
SMILES,KCNH2 3.1 block,KinaseGlo FLuc,hERG WT inh
COc1cccc(NC(=O)CN2C(=O)COc3ccc(S(=O)(=O)N4CCCCCC4)cc32)c1,-111*,.,-2
CCOC(=O)C1=CN(Cc2ccco2)S(=O)(=O)N(CC)C1c1ccccc1 (configuration not stated),2,.,1
CCc1ccc(CN2CCC(n3nccc3NC(=O)C3CCCC3)CC2)cc1,-75*,.,-30
OCC1(CCOc2ccccc2)CCN(Cc2ccccc2OC(F)F)CC1,-99*,.,5
CCc1n[n+](CC(=O)c2ccccc2)c(N)s1,4,10µM*,2
COC(=O)C1CCCN1S(=O)(=O)c1ccccc1NC(=O)c1cc(OC)c(OC)c(OC)c1 (configuration not stated),-12,.,-11
Cc1cc(Br)ccc1OCCOCCN1CCCC1,-31,.,35
CC(C)NC(=O)c1ccccc1N(Cc1ccccc1)S(C)(=O)=O,-75*,2%,-25
CCOc1ccc(C(=O)Nc2ccc(NC(=O)c3ccco3)c(Cl)c2)cc1Br,-81*,-7%,-12
CC(=O)C1=C(O)C(=O)N(c2cc(C(C)(C)C)on2)C1c1ccc(Br)cc1 (configuration not stated),-82*,3%,2
Cc1c(NS(=O)(=O)c2ccccc2F)c(=O)n(-c2ccccc2)n1C,-2,.,-9
Cc1ccc(C(=O)Nc2ccccc2C(=O)O)cc1S(=O)(=O)NC1CCCCC1,-71*,.,7
Cc1c(C(=O)O)sc(S(=O)(=O)N2CCN(C(=O)Cc3ccc(F)cc3)CC2)c1C(=O)O,13,.,2
COC(=O)[C@@]1(Cc2ccc(OC)cc2)[C@H]2c3cc(C(=O)N4CCCC4)n(Cc4cc(F)cc5c4OCOC5)c3C[C@H]2CN1C(=O)c1ccccc1,.,1%,.
CCCCc1ccc(NC(=O)C(=O)NCCN2CCN(Cc3ccc([N+](=O)[O-])cc3)CC2)cc1,-169*,-1%,-245*
O=C(CCN1CCN(C(c2ccccc2)c2ccccc2)CC1)N/N=C/c1ccc(O)cc1O,-45,-2%,-9
O=C(Cn1cnc2c(NCc3ccccc3)ncnc21)NCCCc1ccccc1,-8,.,-24
CCC(CC)C(=O)Nc1c2c(nn1-c1ccc(OC)cc1)CS(=O)(=O)C2,4,-2%,-7
COc1ccc(CN2CC[C@H]3C=CCc4cccc(c43)C2)cc1,-85*,.,1
O=C(Nc1ccnn1C1CCN(Cc2ccc(Cl)cc2)CC1)C1CCCC1,-44,.,55
COCCn1c(=NC(=O)CSCC(=O)N2CCOCC2)sc2ccccc21,.,.,-17
COC(=O)c1ccc(CSc2nnc(CS(=O)Cc3ccc(Br)cc3)n2-c2ccccc2)cc1 (configuration not stated),-9,0%,-2
Cc1ccc(CN(C)S(=O)(=O)c2c(C)noc2/C=C/N(C)C)cc1,-15,.,-8
Cc1cccc(NC(=O)c2onc3c2CCCC3)n1,8,4.5µM*,-9
O=C(OCC1OC(OC(=O)c2cc(O)c(O)c(OC(=O)c3cc(O)c(O)c(O)c3)c2)[C@@H](OC(=O)c2cc(O)c(O)c(OC(=O)c3cc(O)c(O)c(O)c3)c2)C(OC(=O)c2cc(O)c(O)c(OC(=O)c3cc(O)c(O)c(O)c3)c2)C1OC(=O)c1cc(O)c(O)c(OC(=O)c2cc(O)c(O)c(O)c2)c1)c1cc(O)c(O)c(OC(=O)c2cc(O)c(O)c(O)c2)c1 (some centres not stated),.,9%,.
SMILES,KCNH2 3.1 block,KinaseGlo FLuc,hERG WT inh
COc1ccc(C2c3[nH]c4ccccc4c3C[C@H]3C(=O)N(C4CCN(Cc5ccccc5)CC4)CC(=O)N23)c(OC)c1 (some centres not stated),?,.,-41
N#Cc1ccc(C23CC4(C2)[C@H](CN(Cc2ccc(C(F)(F)F)cc2)[C@@H]4c2ccccc2)C3c2ccc(Cl)nc2)cc1 (some centres not stated),.,-4%,.
O=C(NCCc1ccccc1)C(=O)N/N=C/c1ccc2c(c1)OCO2,6,-3%,4
O=C1c2ccccc2C(=O)N1CCCc1nc(-c2ccccn2)no1,-100*,0%,-6
CC(C)C[C@H]1CNC(=S)N1CC1CCN(CC2CCCC2)CC1,9,.,48
CCC1NC(=S)NC(C)=C1C(=O)c1ccccc1 (configuration not stated),-116*,3%,2
CN=C1N(C)C[C@@H]2[C@@H]3C(=O)N(Cc4ccccc4)C(=O)[C@@H]3[C@](Cc3ccccc3)(C(=O)OC)N12,8,.,-14
CC(C)C[C@H]1CNC(=O)C(=O)N1CC1CCN(CCc2ccc(-c3ccccc3)cc2)CC1,-35,.,11
Cc1cccc(-c2noc(CNS(=O)(=O)c3ccccc3)n2)c1,?,.,13
COC(=O)c1cc(NC(=O)CC2CCCC2)cc(C(=O)OC)c1,-73*,.,0
COc1ccc(NS(=O)(=O)c2ccc(C(=O)N(C)Cc3ccc(C)o3)cc2)cc1,3,.,6
Cc1cc(C)c(S(=O)(=O)Nc2cc(SCC(=O)O)c(O)c3ccccc23)cc1C,-5,-2%,-6
CCCNC(=O)C[C@H]1C[C@H]2c3cc(NC(=O)Nc4ccc(F)cc4)ccc3O[C@H]2[C@@H](CO)O1,7,.,-3
O=C(CNC(=O)/C(=C/c1ccccc1)NC(=O)c1ccc(Br)cc1)OCc1ccccc1,-85*,-1%,i
CCCN(CCC)CC(C)(C)NS(=O)(=O)c1ccc(Cl)cc1,-140*,.,0
CCCn1nc(C(=O)OCn2nnc3ccccc3c2=O)c2ccccc2c1=O,6,2%,11
COc1ccc(Nc2nc(N)nc(CSC(=S)N3CCCCC3C)n2)cc1 (configuration not stated),-4,.,2
O=C(O)c1ccccc1SCCS(=O)(=O)c1ccc(Cl)cc1Cl,16,.,-12
COc1ccc(/C=N/NC(=O)c2ccc(O)cc2)cc1CN1CCCc2ccccc21,-5,0%,-6
CCCC(=O)NC(c1ccc(C(C)C)cc1)c1ccc2cccnc2c1O (configuration not stated),-1,.,-2
COc1ccc(-c2cc(C(=O)Nc3cccnc3)c3ccccc3n2)cc1OC,-1,.,-7
Clc1ccc(OCc2nc3ccccc3[nH]2)cc1,5,-13%,1
O=C(Nc1nncs1)c1cc(-c2ccco2)nc2ccccc12,0,.,-73*
CCn1ncc(C(=O)Nc2ccccc2C)c1C,-95*,-9%,19
CCCc1ccc2oc(C(=O)N3CCC(COC)C3)c(C)c2c1 (configuration not stated),7,.,0
SMILES,KCNH2 3.1 block,KinaseGlo FLuc,hERG WT inh
Cc1ccc2c(CN3CCCCC3)cc(=O)oc2c1,-8,.,13
Cc1nc(-c2ccc(F)cc2)c(CC(=O)N(C)CC(=O)Nc2ccc(Cl)c(C(F)(F)F)c2)s1,21,.,-2
CCCN1CCN(CC(=O)Nc2nc3ccccc3s2)CC1,-9,.,17
Cc1ccc(Nc2nc(N)nc(CN3CCN(c4ccccc4F)CC3)n2)cc1,-86*,-4%,25
CCCCC/C=C\C\C=C/C=C/C=C/[C@@H](SCC(NC(=O)CCC(N)C(=O)O)C(=O)NCC(=O)O)[C@@H](O)CCCC(=O)O (some centres not stated),.,1%,.
CC(C)(C)n1cnc2cc(NCc3ccccc3O)ccc21,-3,.,31
CC(C)CCNC(=O)CNC(=S)N(Cc1ccccc1)Cc1cccnc1,13,-1%,0
C#CCN(C[C@H]1[C@H](OC(=O)NCC2CCCCC2)[C@H](OC(=O)NCC2CCCCC2)C[C@H]2C(=O)N(c3ccccc3)C(=O)[C@@H]12)S(=O)(=O)c1ccc(C)cc1,16,.,-8
Fc1cccc(Cc2noc(CN3CCCN(C4Cc5ccccc5C4)CC3)n2)c1,-91*,-1%,-136*
Cc1c(NC(=O)C(=O)/C=C(/O)c2ccccc2)c(=O)n(-c2ccccc2)n1C,-4,1%,-22
O=C(NCC(c1cccs1)N1CCOCC1)c1cc(S(=O)(=O)N2CCOCC2)ccc1F (configuration not stated),3,.,1
O=C(Nc1cc(C(F)(F)F)ccc1N1CCOCC1)c1cccc(S(=O)(=O)N2CCOCC2)c1,?,.,16
Cc1ccc(CNC(=O)CSc2nc3ccccc3[nH]2)cc1,3,.,-8
Cc1ccc(C(=O)N/C(=C\c2cccs2)C(=O)NCCCn2ccnc2)cc1,-99*,-1%,-181*
